The panel holds about 79,000 compounds, 15% with a hit somewhere; the sample as a whole holds those more often. No stated cut-off is given here; in the data, active means growth inhibition above about 70%; inactive means the rest.
Columns and labels:
[1] = NCI Yeast Anticancer Drug Screen. Data for the rad50 strain (AID 155);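 further: 0% = growth of vehicle-only cultures of the same strain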; conditions: S. cerevisiae rad50 strain growth inhibition; at 50.0 µM; active compounds read high
In short: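 Vehicle-treated cultures provide the reference for the growth inhibition reported for compound-exposed, repair-deficient yeast.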

[2] = NCI Yeast Anticancer Drug Screen. Data for the mec2-1 strain (AID 157); conditions: S. cerevisiae mec2-1 strain, at 50.0 µM, active compounds read high
In short: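 Each compound was tested on mec2-1 yeast, a strain altered in DNA damage repair or cell cycle control. Growth inhibition is reported relative to vehicle.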

[3] = NCI Yeast Anticancer Drug Screen. Data for the sgs1 mgt1 strain (AID 161);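 further: 0% = growth of cultures given vehicle only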; conditions: S. cerevisiae sgs1 mgt1 strain, at 50.0 µM, active compounds read high
In short: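 Inhibition of yeast growth, normalised to vehicle-treated controls, is reported for a strain bearing genetic alterations in DNA damage repair.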

[4] = NCI Yeast Anticancer Drug Screen. Data for the cln2 rad14 strain (AID 165);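 further: 0% = growth equal to vehicle treated cultures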; conditions: S. cerevisiae cln2 rad14 strain, at 50.0 µM, active compounds read high
In short: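 Test compounds were added to cln2 rad14 yeast cultures; inhibition of growth was then determined by comparison with vehicle treatment.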

[5] = NCI Yeast Anticancer Drug Screen. Data for the bub3 strain (AID 167); conditions: S. cerevisiae bub3 mutant strain, at 50.0 µM, active compounds read high
In short: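 Mutant yeast screening strain plus compound; vehicle-treated cultures serve as the 0% inhibition reference.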

[6] = NCI Yeast Anticancer Drug Screen. Data for the mlh1 rad18 strain (AID 175); conditions: S. cerevisiae mlh1 rad18 strain growth inhibition; at 50.0 µM; active compounds read high
In short: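 Inhibition values reflect reduced growth of mutant yeast versus vehicle-treated controls following compound exposure; the mutations affect DNA damage repair.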

Measured: growth inhibition

CCC/C=C/C=C\C(=O)O[C@@H]1[C@@H](C)[C@]2(O)[C@@H]3C=C(C)C(=O)[C@H]3CC(COC(C)=O)=C[C@H]2[C@@H]2C(C)(C)[C@]12OC(C)=O
inactive: [1] 21.7% | [2] -4.9% | [3] -8.1% | [4] 11.9% | [5] -9.65% | [6] -26.2%

CCCCOC(=O)C(=O)OCCCC
inactive: [1] 13.7% | [2] -2.9% | [3] 3.75% | [4] 14.8% | [5] 21.1% | [6] 17.2%

Oc1nc(-c2ccccc2)sc1-c1ccccc1
inactive: [1] -6.05% | [2] 16.9% | [3] -0.5% | [4] -24% | [5] -10.7% | [6] -9.15%

O=C1c2ccccc2C(=O)N1CNc1cccc(Cl)c1
inactive: [1] 6.45% | [2] 13.2% | [3] 9.45% | [4] 10.1% | [5] 4.6% | [6] 22.4%

O=[N+]([O-])c1ccc(N/N=C2\C=CCCC2)c([N+](=O)[O-])c1
inactive: [1] -0.95% | [2] -11.9% | [3] -13% | [4] 15.3% | [5] -12.6% | [6] 17.1%

Cc1c(-c2nnc(-c3ccccc3)o2)c(=O)n(-c2ccccc2)n1C
inactive: [1] -7.3% | [2] -6.6% | [3] -30.2% | [4] -27.1% | [5] -26.1% | [6] -21.6%

CCCCCCCCCCCCCCCCCC(=O)N/N=C\c1ccc(O)c(OC)c1
inactive: [1] -11.6% | [2] -13.6% | [3] -9.35% | [4] -56.8% | [5] -2.55% | [6] 6.5%

O=c1[nH]cc(NCCc2ccccc2)c(=O)[nH]1
inactive: [1] 0.75% | [2] -4% | [3] -17.4% | [4] -50.9% | [5] 7.4% | [6] 1.6%

CSc1n[n+]2c(s1)SCCC2
inactive: [1] -19.8% | [2] -27.2% | [3] 0.05% | [4] 5.45% | [5] -8.7% | [6] 0.05%

Cc1ccc(S(=O)(=O)OC2C3OC(C)(C)OC3OC2C2CSC(=S)S2)cc1 (stereo unspecified)
inactive: [1] 0.3% | [2] -6.6% | [3] 10.1% | [4] -12.8% | [5] -25.3% | [6] 4%

CC(C)=CCC/C(C)=C/CNc1ncnc2c1ncn2C1OC(CO)C(O)C1O (stereo unspecified)
inactive: [1] -4.3% | [2] 13.7% | [3] 6.6% | [4] -37% | [5] 12.9% | [6] 27.6%

CC1=CC2N(C=C1)C(c1cccc([N+](=O)[O-])c1)=NON2c1cc(C)ccn1 (stereo unspecified)
inactive: [1] 7.05% | [2] 0.95% | [3] 6.85% | [4] 13.6% | [5] -1% | [6] 23.9%

CCC(=O)c1ccc([N+](=O)[O-])cc1
inactive: [1] -14.2% | [2] -18.2% | [3] -24.7% | [4] -59.4% | [5] 1.95% | [6] -10.2%

CNc1nnnn1C1OC(CO)C(O)C1O (stereo unspecified)
inactive: [1] -2.15% | [2] -8.9% | [3] -9.6% | [4] 9.35% | [5] -10.7% | [6] -21.4%

Nc1ccc2nnn(OC3CCCC3)c2c1
inactive: [1] 40.2% | [2] 13.9% | [3] 3.55% | [4] 9.4% | [5] -4.05% | [6] 0.4%

N#CCCCCC12C3C(=O)N(c4ccccc4)C(=O)C3ON1O[C@@H]1C(=O)N(c3ccccc3)C(=O)[C@@H]12 (stereo partly specified)
inactive: [1] 43.4% | [2] 19.3% | [3] 26.7% | [4] 49.9% | [5] 33.5% | [6] 44.4%

C[C@]12CCC(=O)C=C1CC[C@@H]1[C@@H]2CC[C@]2(C)C(=O)NC(=O)C[C@@H]12
inactive: [1] -1.65% | [2] -15.8% | [3] 32.6% | [4] 24.9% | [5] -3% | [6] -16.9%

CC(=O)Nc1ccc(I)cc1
inactive: [1] 40.7% | [2] 3.2% | [3] 15.2% | [4] -0.8% | [5] -7.65% | [6] 21.9%

O=C(/C=C/c1ccc(OCCCOc2ccc(/C=C/C(=O)c3ccccc3)cc2)cc1)c1ccccc1
inactive: [1] 14.3% | [2] -18.1% | [3] -4.25% | [4] -57% | [5] -37.9% | [6] -10.5%

CN(C)CCNC(=O)C(C)(C)Oc1ccc(C(=O)c2ccc(Cl)cc2)cc1Cl
inactive: [1] -1.55% | [2] 6.1% | [3] -18.1% | [4] -21.6% | [5] -30.8% | [6] 40.2%

Nc1ccc2cc(S(=O)(=O)O)ccc2c1
inactive: [1] 3.95% | [2] 14.9% | [3] -21.1% | [4] -3.95% | [5] 0.95% | [6] -6.05%

COc1ccc(OC)c(COC(=O)c2ccccc2)c1COC(=O)c1ccccc1
inactive: [1] 26.1% | [2] 3.9% | [3] 20.2% | [4] 4.2% | [5] 1.6% | [6] 5.7%

CC1CCC2N(C1)CC1C3(O)CC4(O)C(CCC5C(=O)C(O)CCC54C)C3(O)CC(O)C1(O)C2(C)O (stereo unspecified)
inactive: [1] 5.5% | [2] -26.9% | [3] -10.8% | [4] 10.9% | [5] -9.1% | [6] -7.7%

Cc1cccc(C)[n+]1[O-]
inactive: [1] 1.6% | [2] 5.25% | [3] -6.9% | [4] -38.8% | [5] 16.5% | [6] 0.65%

O=C1OC2c3ccccc3CC1C2CO (stereo unspecified)
inactive: [1] 20.9% | [2] 4.7% | [3] 7.55% | [4] 9.25% | [5] 2% | [6] -4.45%

Oc1cccc(NCNC2Nc3ccccc3N2)c1
inactive: [1] 6.5% | [2] 14.7% | [3] -1.4% | [4] -11.1% | [5] 9.7% | [6] 13.6%

O=c1oc2ccc3ccccc3c2c2c1CCCCC2
inactive: [1] -13.9% | [2] -4.05% | [3] -14.8% | [4] -22.1% | [5] -8.05% | [6] -26.5%

COc1cc2c(c(OC)c1OC)-c1ccc(SC)c(=O)cc1[C@@H](NC(=O)NCCCl)CC2
inactive: [1] 1.1% | [2] -16.8% | [3] -18.1% | [4] 4.6% | [5] -28.4% | [6] -10.2%

CCCCCCCCCCCCCCCCN(C)C(=S)c1ccc(OC)cc1
inactive: [1] 25.4% | [2] -3.4% | [3] -1.8% | [4] -3.15% | [5] -1% | [6] -8.4%

CCOC(=O)C(Cl)Cc1ccccc1 (stereo unspecified)
inactive: [1] 4.75% | [2] 13.4% | [3] 13.4% | [4] 5.45% | [5] -5.15% | [6] 1.9%

Cc1cc(S(=O)(=O)Nc2nc(N)n(C)n2)c(S)cc1Cl
inactive: [1] -19.1% | [2] -18.3% | [3] -3.3% | [4] -3.1% | [5] -29.2% | [6] -1.85%

CCC1(O)CC2CN(CCc3c([nH]c4ccccc34)C(C(=O)OC)(c3cc4c(cc3OC)N(C)C3C(O)(C(N)=O)C(O)C5(CC)C=CCN6CCC43C65)C2)C1 (stereo unspecified) (tested in a mixture with another compound)
inactive: [1] -2.3% | [2] -21.1% | [3] -0.35% | [4] 2.7% | [5] 1.05% | [6] 20.7%

O=C(Nc1ccc(C(=O)O)cc1)OCc1ccccc1
inactive: [1] 1.65% | [2] 8.75% | [3] 15.5% | [4] -36% | [5] 2.5% | [6] -7.7%

CC(=O)OCC1OC(OC(C)=O)C(NC(=O)CN(Cc2ccccc2)S(C)(=O)=O)C(OC(C)=O)C1OC(C)=O (stereo unspecified)
inactive: [1] -8.6% | [2] 13.9% | [3] -16.1% | [4] -1.65% | [5] 0.35% | [6] -4.05%

OCC(CO)(CO)COCC(CO)(CO)CO
inactive: [1] 8.5% | [2] -25.1% | [3] 6.75% | [4] 10% | [5] -12.3% | [6] 13.1%

CCCC(C)C1(CC)NC(C)(C)CC(C)O1 (stereo unspecified)
inactive: [1] 2.75% | [2] 0.8% | [3] -5.75% | [4] -29.4% | [5] 4.9% | [6] 1.2%

CCCCCCCCCCCCCCCCSc1ccc(Br)cc1
inactive: [1] 45% | [2] 7% | [3] 23.9% | [4] 1.8% | [5] 2.2% | [6] 21%

Cc1c(Cl)cccc1NC(=O)c1c(Cl)c(Cl)c(Cl)c(Cl)c1C(=O)O
inactive: [1] 7.15% | [2] -1.35% | [3] 8.6% | [4] -31.7% | [5] 0.85% | [6] 14.1%

Clc1ccc(-c2nnc(-c3cccc4ccccc34)o2)cc1Cl
inactive: [1] 10.1% | [2] -32.3% | [3] -29.5% | [4] 54% | [5] -47.9% | [6] -15%

N#CCCN(C1=NN(C(=O)CC(=O)Nc2cccc(Cl)c2)C(c2ccccc2)C1)c1ccccc1Cl (stereo unspecified)
inactive: [1] 8.2% | [2] -28.8% | [3] -16.1% | [4] 11.5% | [5] -14.9% | [6] -30.9%

CSc1nc(NC2OC(COC(C)=O)C(OC(C)=O)C(OC(C)=O)C2OC(C)=O)c(-c2csc(N)n2)c(=O)n1C (stereo unspecified)
inactive: [1] -6.8% | [2] -38% | [3] -22.4% | [4] 10.2% | [5] -8.15% | [6] 13.3%
